Source: PubChem BioAssay (The Scripps Research Institute Molecular Screening Center)
An excerpt weighted towards active compounds, which were near 4.1% of everything screened.
DAX1 inh-1: inhibits human nuclear receptor DAX1 | inhibition, % at 6.75 µM | P51843 | HEK293 Gal4-DAX1 luciferase reporter, luminescence | hit rate 0.99% among 340,000;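 active = inhibition above the mean over all tested compounds plus 3 SD, cut at about 4.2% in these data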;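 note: 0% = DAX1-transfected cells with DMSO and 100% = empty-vector control cells with DMSO; inhibition shows as a rise in luminescence from relieved DAX1 repression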
Target sequence (P51843 207-470 limits assumed): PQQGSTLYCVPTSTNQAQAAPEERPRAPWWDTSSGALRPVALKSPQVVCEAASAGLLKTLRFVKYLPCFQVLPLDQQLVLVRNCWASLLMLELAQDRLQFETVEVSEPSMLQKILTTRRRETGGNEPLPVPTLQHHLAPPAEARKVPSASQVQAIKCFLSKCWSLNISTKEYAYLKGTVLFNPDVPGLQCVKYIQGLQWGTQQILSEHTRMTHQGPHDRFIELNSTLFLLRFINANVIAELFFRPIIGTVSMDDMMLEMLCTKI
hcDAF12 agonist: H. contortus DAF-12 activation, primary screen | HEK293 hcDAF-12 lit1-tk-luc reporter, luminescence; 0% DMSO, 100% Δ7-dafachronic acid | activation, % at 6.8 µM | hit rate 1.4% among 370,000;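 active = activation above the mean of all tested compounds plus 3 SD, cut at about 5.5% in these data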;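 note: 100% = response to 3 µM Δ7-dafachronic acid high control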
hgDAF12 agonist: hgDAF-12 agonism, primary luciferase screen; activation, % at 6.8 µM; hit rate 1.8% among 370,000; HEK293 GAL4-hgDAF12 UAS-luciferase reporter, agonist luminescence; normalized to butyrate control;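 active = activation above a cutoff set at the mean of all screened compounds plus 3 SD, cut at about 10% in these data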;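 note: 0% = DMSO wells and 100% = sodium butyrate wells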
ssDAF-12 act: activates DAF-12 receptor from parasite S. stercoralis | AID 652126 | HEK293 ssDAF-12/GRIP1 lit1-tk-luc reporter, luminescence; % of 3 µM dafachronic acid response | hit rate 1% among 370,000 | activation, % at 6.8 µM;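 active = activation above the mean over all tested compounds plus 3 SD, cut at about 0.9% in these data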;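 note: 0% = DMSO-only wells and 100% = 3 µM delta7-dafachronic acid wells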
DAX1 inh-2: inhibitors of DAX1 repression of SF-1 activated StAR promoter; HEK293T StAR-luciferase reporter, SF-1/DAX-1 repression relief; inhibition, % at 6.8 µM; hit rate 1.1% among 370,000; AID 652010;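 active = inhibition above the mean over all tested compounds plus 3 SD, cut at about 3.6% in these data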;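 note: 0% = DAX-1 cells with DMSO and 100% = cells lacking DAX-1 with DMSO; higher inhibition means more luminescence from relief of DAX-1 repression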
* hit, by the source's call; · = not tested or not shown.

SMILES	DAX1 inh-1	hcDAF12 agonist	hgDAF12 agonist	ssDAF-12 act	DAX1 inh-2
CCCOc1ccc(-c2cn3ccccc3n2)cc1[N+](=O)[O-]	-0.3	-0.5	11.9*	-0.7	2.3
CC(=O)Nc1ccc2nc(-c3ccc(Br)o3)[nH]c2c1	-1.1	2.1	10.6*	-0.5	0.8
COc1ccc(NC(=S)N/N=C/c2ccc(F)cc2)cc1OC	-0.4	-0.2	11.2*	-1.3	1.9
O=C(NCc1ccccc1)C(C1CC1)n1c(=O)c(-c2cc3ccccc3[nH]2)nc2ccccc21 (stereo unspecified)	·	2.1	3.1	-0.6	-0.5
Cn1c(SCC2CCCO2)nnc1-c1ccncc1 (stereo unspecified)	-0.2	-1.0	-1.9	-1.4	0.8
CCc1noc(C)c1C(=O)Nc1nc2ccc(S(C)(=O)=O)cc2s1	1.1	0.6	5.6	-0.8	2.4
CC(C)C1C(=O)N(Cc2cn(CCC3OCCO3)nn2)CCS(=O)(=O)N1Cc1ccc(-c2ccc(F)cc2Cl)cc1 (stereo unspecified)	·	-0.6	-4.1	-2.0	-0.9
Cc1cccc(C(=O)NCCc2ccccc2)c1	2.6	2.9	12.9*	-0.2	2.5
COCCN(C(=O)COC(=O)C(C)(C)Oc1ccc(Cl)cc1)c1c(N)n(Cc2ccccc2)c(=O)[nH]c1=O	1.4	-0.6	-0.8	-1.6	0.5
O=C(Nc1ccc2c(c1)C(=O)OC2)c1ccc(Cl)cc1Cl	-0.8	5.6*	1.5	-1.1	0.5
O[C@@H](Cc1ccccc1)[C@@H](/C=C/c1ccccc1)NCCc1ccccc1	·	-0.9	-1.7	0.4	-0.5
Cc1ccc2nc(NC(=O)COC(=O)c3ccco3)sc2c1	0.8	5.8*	9.0	-0.3	1.5
O=C(Nc1cccc(Br)c1)OC1CC2CC1[C@H]1CCCCN1[C@H]2Cc1ccccc1 (stereo partly specified)	·	1.9	-2.6	0.1	-0.2
O=c1cc(CN2CCCC2)c2c(ccc3ccccc32)o1	·	-0.6	0.5	-0.1	-1.6
O=C(CN1C(=O)CCC1=O)NC(=O)NC1CCCC1	4.6*	-0.2	0.6	-0.1	0.7
Nc1ccc2ccccc2c1N=Nc1ccccc1	0.7	4.3	3.8	1.3*	1.0
Cc1cccc(C(=O)OCC(=O)N2CCc3ccccc3C2)c1O	-0.3	0.8	2.0	-0.5	-0.5
CN(C)C(=S)NC(=S)Nc1ccc2ccccc2c1	0.2	11.7*	16.8*	1.3*	3.0
COc1ccc(NC(=O)CCCNC(=O)Cn2cnc3sc4c(c3c2=O)CCCC4)c(OC)c1	0.2	-1.4	-1.7	-1.1	-0.2
O=S(=O)(c1ccc(F)cc1)N1CCN(c2ccccn2)CC1	-0.2	3.5	0.9	1.6*	-0.2
C=C(NS(=O)(=O)c1ccc(C)cc1)C(=O)OC	-0.4	-2.2	1.4	-1.3	-0.9
O=C(CNC(=O)c1ccc(Br)cc1)c1ccccc1	1.2	3.6	13.2*	-0.1	2.7
COC(=O)CSc1nc2ccccn2c(=O)c1C=O	3.5	6.3*	4.7	1.5*	2.2
CC1CCCCN1C(=O)COC(=O)c1cc(Cl)c2c(c1)OCO2 (stereo unspecified)	3.2	2.6	8.6	-0.7	3.7*
CCc1nc2ccc(C(=O)NC(C)(C)C)cn2c1N(CC)Cc1cccc(Br)c1	·	-2.4	-0.8	-0.9	-1.4
SMILES	DAX1 inh-1	hcDAF12 agonist	hgDAF12 agonist	ssDAF-12 act	DAX1 inh-2
CC(C)n1nnnc1C1c2ccccc2C(=O)N1CCc1ccccc1F (stereo unspecified)	·	5.7*	15.1*	0.1	1.6
CNS(=O)(=O)c1cccc(C(=O)NCC2(N3CCCCC3)CCCCC2)c1	0.3	1.5	-1.2	-0.7	0.4
CCCC[C@H]1C2CC(OC(=O)Nc3ccccc3OC)C(C2)[C@H]2CCCCN21 (stereo partly specified)	·	0.4	0.4	-0.5	0.7
Fc1ccccc1CSc1nc2ccccc2[nH]1	0.3	5.0	11.5*	0.5	3.2
C#CCNC(=O)C[C@H]1C[C@@]2(C(=O)OC)C(=C[C@H](C(C)C)O[C@@H]2C2CC2)N(CCC2=CCCCC2)C1=O	·	-0.6	-3.5	-1.0	-0.7
O=c1c2ccccc2n(Cc2ccco2)n1[C@@H](Cc1ccccc1)Cn1cc(-c2ccc(-c3ccccc3)cc2)nn1	·	-0.8	1.8	-1.5	2.0
CC1CCc2nc(NC(=O)C3CC3)sc2C1 (stereo unspecified)	0.7	3.7	5.9	-0.3	1.8
Cc1ccccc1NC(=O)n1ncc2cc(Cl)ccc21	-0.8	-1.6	0.2	-0.9	-0.1
CC1(c2ccccc2)CC(=O)N(c2ccc(NC(=O)c3ccccn3)cc2Cl)C1=O (stereo unspecified)	·	-2.2	-0.6	-2.1	·
CCc1nc2ccc(C(=O)NCCCN3CCCC3=O)cn2c1N(C)C(=O)c1cccc(OC)c1	·	-1.8	2.1	-1.6	0.1
NC(=O)c1c(N)[nH]c(C(=O)c2ccccc2)c1-c1cccc2ccccc12	·	2.2	2.8	1.0*	·
CCN(CC)C(=O)[C@H]1CC(CC(=O)NCCc2ccccn2)C(=O)N2CCc3c([nH]c4ccccc34)[C@]12C (stereo partly specified)	-0.5	-0.5	0.3	-0.6	-0.5
COc1ccccc1N1CCN(C(=O)c2cc3c(C)nn(-c4ccccc4)c3s2)CC1	·	-0.9	-1.9	-2.2	-1.7
Cc1ccc(N(CC(=O)N2CCCCC2)S(=O)(=O)c2ccc(C)cc2)cc1	4.6*	-1.7	-0.4	-0.8	-1.1
COc1ncnc2c1ncn2CCCNCCCN1CCCC1=O	1.3	-0.2	1.7	-1.1	-0.8
CCOC(=O)C1(CC2CCCCO2)CCN(Cc2nc3ccccc3nc2C)CC1 (stereo unspecified)	·	4.0	-0.1	-0.9	-0.8
O=c1c2ccccc2[nH]c(=S)n1CCN1CCc2ccccc2C1	4.3*	-1.5	-2.0	-1.4	0.3
COc1ccc(OC)c(NC(=O)C2(C)CCN2C(=O)CC2CC2)c1 (stereo unspecified)	·	0.4	0.5	-1.4	1.1
O=C(NC1=NCCS1)c1ccc(Cl)cc1	1.0	5.7*	8.8	-0.2	1.8
Cc1nc(C(=O)NCC(=O)c2ccc(Cl)cc2)c(C(F)(F)F)o1	-0.3	-1.1	-1.5	1.6*	-0.4
CC(C)C[C@H]1CN(CCCC[C@@H]2CNC(=O)C(=O)N2CCc2ccccc2)C(=O)C(=O)N1CCc1ccc(O)cc1	·	2.5	-1.4	-0.8	0.7
NC(=O)c1ccsc1NC(=O)COC(=O)c1cccnc1Cl	-0.3	1.0	10.7*	-0.4	1.2
Cc1cc(N2CCN(Cc3ccc4c(c3)OCO4)CC2)n2nc(C)nc2n1	·	-2.7	-1.3	-1.4	-0.2
CC(=O)N1CCN(c2ccccc2NC(=O)COc2ccc(Br)cc2)CC1	0.1	-1.9	0.0	-1.5	-1.4
CCCCc1nc2cc(C(=O)N3CCCC3)ccc2o1	1.2	0.8	3.5	-0.7	4.0*
O=C(NCCC1=CCCCC1)C(=O)NCc1ccncc1	0.5	-0.4	2.9	-0.8	0.8
Nc1cc(C(=O)c2ccccc2)ccc1N1CCOCC1	1.0	0.8	1.3	-0.4	0.9
COc1ccccc1NC(=O)/C=C\c1ccco1	1.2	5.6*	3.1	-0.2	0.1
CC(=O)Nc1ccc(S(=O)(=O)N[C@@H](C)C(=O)OCC(=O)c2ccc(Br)s2)cc1	8.1*	0.5	0.0	-1.2	1.1
Nc1nnc(SCc2cn3cc(Cl)ccc3n2)s1	0.5	2.2	12.1*	-0.5	0.8
